SW480 rerep: induces DNA re-replication in SW480 colon adenocarcinoma cells. 340,000 tested, 1.8% active. Potency, µM (titrated, usually from 46.1 µM), for inactives: at the highest dose re-replication activation, most hits filed as activators. SW480 DNA re-replication, Hoechst DNA content imaging, 48 h; further: % of control where 0% means no effect; nearly all actives have a fitted effect of over 55% in size
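250 cells/well; 23 nL cpd via pin tool; 48 hr, 37 C, 5% CO2; Hoechst 40 min; imager read of total nuclear intensity, ex 405/em 500-530 nm.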
HT1080NT lethal: kills 2HG-producing HT-1080-NT fibrosarcoma cells; 360,000 tested, 1.6% active; Potency, µM (series often up to 46.1 µM), inactives show at the top dose activity, negative = less viability, most hits filed as cytotoxic; HT-1080-NT fibrosarcoma viability, CellTiter-Glo ATP luminescence, 48 h;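 further: NT is the 2HG producing partner of a matched IDH1 knockdown line; 0% = DMSO-treated cells and -100% = media-only wells without cells; nearly all actives have a fitted effect of over 55% in size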
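HT-1080-NT fibrosarcoma cells (2HG-overproducing), 750 cells/well in RPMI with 5% FBS, dosed after 2 h and incubated 48 h at 37C. CellTiter-Glo luminescence normalized to DMSO and no-cell wells; concentration-response curves fitted and classed.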
KB-V1 MDR tox: KB-V1 MDR subline cytotoxicity; KB-V1 MDR cells viability, CellTiter-Glo, 72 h; Potency, µM (highest dose often 46.1 µM), actives largely listed as cytotoxic; 400,000 tested, 3.4% active; AID 1347076; further: on the % scale 0 is the no-effect control and ±100 the full control effect; nearly all actives have a fitted effect of over 60% in size
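KB-V1, DMEM (no phenol red) + 10% FBS; cpd pin-transferred, titration series; 72 h, 37 degrees C; CellTiter-Glo, luminescence. Data normalized, curve-fit.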
MCF10A rereplic: inducers of DNA re-replication in MCF 10A breast cells. MCF 10A DNA re-replication, Hoechst nuclear intensity, 48 h. Potency, µM (series often up to 46.1 µM), for inactives: top-dose activity, positive = re-replication, hits mostly activators. 350,000 tested, 2.9% active; further: % of control where 0% means no effect; nearly all actives have a fitted effect of over 50% in size
KB-3-1 cytotox: KB-3-1 parental cell cytotoxicity; AID 1347075; Potency, µM (highest dose often 46.1 µM), most hits filed as cytotoxic; 400,000 tested, 1.4% active; KB-3-1 viability, CellTiter-Glo ATP luminescence, 72 h; further: on the % scale 0 is the no-effect control and ±100 the full control effect; nearly all actives have a fitted effect of over 60% in size
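Screening of KB-3-1 cells (DMEM, 10% FBS, phenol-red free) ran from lowest to highest compound concentration; after 72 h at 37 °C viability was read luminescently and curves fitted.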
HT1080 IDH1KD tx: toxicity to HT-1080 IDH1 knockdown cells (counter line); 360,000 tested, 2% active; AID 686971; Potency, µM (highest dose often 46.1 µM), without a hit: at the highest dose activity, negative = toxicity, actives largely listed as cytotoxic; HT-1080 IDH1 knockdown viability, ATP luminescence, 48 h;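 further: 0% = DMSO wells and -100% = cell-free medium wells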
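CellTiter-Glo luminescence after 48 h compound exposure at 37 degrees C of IDH1-knockdown HT-1080 cells in 5% FBS RPMI. %Activity scaled between DMSO wells and cell-free media wells, with curves fitted and assigned curve classes.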
Numbers without * were called inactive. In the library only some 7.9% were active in any assay of this set; here they are far more common. The call rests on the fitted dose curve; in most records, active means well fitted curve in the direction sought with a large enough effect; inconclusive means small, poorly fitted or top-dose-only effect, or another doubt; inactive means no such curve, though single readings can be large; an effect the other way counts as inactive or inconclusive. Potency means the concentration at half of the fitted maximal effect.

What do the screens show for `CN(C)c1ccc(/C=C/c2ccnc3c(Cl)ccc(Cl)c23)cc1`?
KB-V1 MDR tox: inactive; KB-3-1 cytotox: inactive

What do the screens show for `CCC(C)n1c(=N)c(C(=O)NC2CCCC2)cc2c(=O)n3ccccc3nc21` (stereo not given)?
KB-V1 MDR tox: inactive; KB-3-1 cytotox: inactive

How did CCn1ccc2c(OCC(=O)Nc3ccc(C(C)=O)cc3)cccc2c1=O do in these assays?
KB-V1 MDR tox: inactive; KB-3-1 cytotox: inactive

How did Cc1ccc(NC(=O)CSc2nnc3nc(C)cc(C)n23)cc1 do in these assays?
KB-V1 MDR tox: inactive; KB-3-1 cytotox: inactive

Results for Cc1ccc(N=C2CCCN2Cc2ccccc2)c(C#N)c1 ?
SW480 rerep: 5%; HT1080NT lethal: 2%; KB-V1 MDR tox: 18µM*; MCF10A rereplic: 4%; KB-3-1 cytotox: inconclusive; HT1080 IDH1KD tx: 6%

Results for C[C@H](CO)N1C[C@H](C)[C@@H](CN(C)S(=O)(=O)c2cccc(F)c2)Oc2ncc(Br)cc2C1=O ?
HT1080NT lethal: -3%; KB-V1 MDR tox: inactive; KB-3-1 cytotox: inactive; HT1080 IDH1KD tx: 0%

What do the screens show for `Cc1ccc2c(c1)C(=O)CC(c1ccc3c(c1)OCCO3)O2` (stereo not given)?
SW480 rerep: 19%; HT1080NT lethal: -16%; KB-V1 MDR tox: inactive; MCF10A rereplic: 16µM*; KB-3-1 cytotox: inactive; HT1080 IDH1KD tx: -19%

Results for CN(C)c1ccc(C(CNS(=O)(=O)c2ccc(F)cc2)N2CCCC2)cc1 (stereo not given) ?
KB-V1 MDR tox: inactive; KB-3-1 cytotox: inactive

What do the screens show for `CCCCCOc1ccc(CSc2n[nH]c(C)n2)cc1`?
SW480 rerep: -4%; HT1080NT lethal: -24%; KB-V1 MDR tox: inactive; MCF10A rereplic: 23%; KB-3-1 cytotox: inactive; HT1080 IDH1KD tx: -53%

Results for CCCCN(CCCC)C(=O)CN(C)S(=O)(=O)c1ccc2c(c1)n(C)c(=O)c(=O)n2C ?
SW480 rerep: -5%; HT1080NT lethal: 8%; KB-V1 MDR tox: 12µM*; MCF10A rereplic: -8%; KB-3-1 cytotox: inactive; HT1080 IDH1KD tx: 10%

Results for CS/C(N)=N/N=C/c1cc(C)ccc1O ?
SW480 rerep: 15µM*; HT1080NT lethal: 0%; KB-V1 MDR tox: inactive; MCF10A rereplic: 1%; KB-3-1 cytotox: inactive; HT1080 IDH1KD tx: -11%

Results for O=C(c1ccc(S(=O)(=O)N2CCOCC2)cc1)N1CCN(c2ccccn2)CC1 ?
SW480 rerep: -39%; HT1080NT lethal: 11%; KB-V1 MDR tox: inactive; MCF10A rereplic: 1.5µM*; KB-3-1 cytotox: inactive; HT1080 IDH1KD tx: 9%

How did CCOc1ccc(-n2c(-c3ccccc3)c[n+]3c2CCCCC3)cc1 do in these assays?
SW480 rerep: -14%; HT1080NT lethal: inconclusive; KB-V1 MDR tox: inconclusive; MCF10A rereplic: 3%; KB-3-1 cytotox: 10µM*; HT1080 IDH1KD tx: 13µM*

What do the screens show for `Cn1c(CN2CCOCC2)nc2cc(NC(=O)COc3ccccc3)ccc21`?
SW480 rerep: 1%; HT1080NT lethal: -9%; KB-V1 MDR tox: 16µM*; MCF10A rereplic: -2%; KB-3-1 cytotox: inactive; HT1080 IDH1KD tx: 3%

What do the screens show for `CCOC(=O)c1c(NC(=O)Cn2cnc([N+](=O)[O-])n2)sc2c1CCC(C)C2` (stereo not given)?
SW480 rerep: 2%; HT1080NT lethal: inconclusive; KB-V1 MDR tox: inactive; MCF10A rereplic: 2%; KB-3-1 cytotox: inactive; HT1080 IDH1KD tx: inconclusive

What do the screens show for `COc1ccc(-n2c(=O)c3c4c(sc3n(C)c2=O)CN(C(C)=O)CC4)cc1`?
KB-V1 MDR tox: inactive; KB-3-1 cytotox: inactive

What do the screens show for `COc1ccc(N2CCN(CCCn3c(=S)[nH]c4ncccc4c3=O)CC2)cc1`?
SW480 rerep: 1%; HT1080NT lethal: -2%; KB-V1 MDR tox: inactive; MCF10A rereplic: 7%; KB-3-1 cytotox: 6.5µM*; HT1080 IDH1KD tx: -11%

How did Cc1ccc(NC(=O)CN2C(=O)C(C)Oc3ccccc32)nc1 (stereo not given) do in these assays?
SW480 rerep: -4%; HT1080NT lethal: 8%; KB-V1 MDR tox: 15µM*; MCF10A rereplic: 2%; KB-3-1 cytotox: inactive; HT1080 IDH1KD tx: inconclusive

What do the screens show for `CC(=O)c1cc(-c2ccc(F)cc2)n(CCC(=O)NCc2ccc(C)cc2)c1C`?
KB-V1 MDR tox: inactive; KB-3-1 cytotox: inactive

How did COCCNC(=O)CSc1nc(-c2ccc(C)cc2)nc2c1c(=O)n(C)c(=O)n2C do in these assays?
KB-V1 MDR tox: inactive; KB-3-1 cytotox: inactive

How did O=C(Cn1c(-c2ccccc2)c[n+]2ccsc12)c1ccc([N+](=O)[O-])cc1 do in these assays?
SW480 rerep: 4%; HT1080NT lethal: inconclusive; KB-V1 MDR tox: inactive; MCF10A rereplic: 18%; KB-3-1 cytotox: 21µM*; HT1080 IDH1KD tx: inconclusive

How did CNc1ncnc(Sc2nc(N)nc3nc[nH]c23)c1[N+](=O)[O-] do in these assays?
SW480 rerep: 2.9µM*; HT1080NT lethal: 2.9µM*; KB-V1 MDR tox: 1µM*; MCF10A rereplic: inconclusive; KB-3-1 cytotox: inconclusive; HT1080 IDH1KD tx: 1.3µM*

What do the screens show for `O=C(Cn1c(=O)oc2cc(S(=O)(=O)N3CCCC3)ccc21)NCc1ccc(Cl)cc1`?
KB-V1 MDR tox: inactive; KB-3-1 cytotox: inconclusive

What do the screens show for `CN(C)CCCn1c(N)c(C#N)c2nc3ccccc3nc21`?
SW480 rerep: 18µM*; HT1080NT lethal: -13%; KB-V1 MDR tox: inactive; MCF10A rereplic: 18µM*; KB-3-1 cytotox: inactive; HT1080 IDH1KD tx: -6%

What do the screens show for `CCC(=O)N1CCc2cc(Br)cc(S(=O)(=O)N3CCN(c4ccccc4OC)CC3)c21`?
KB-V1 MDR tox: inactive; KB-3-1 cytotox: inactive

How did CN(Cc1ccccc1)C(=O)CSc1nc2c(c(C(F)(F)F)n1)CCc1ccccc1-2 do in these assays?
SW480 rerep: -6%; HT1080NT lethal: 0%; KB-V1 MDR tox: inconclusive; MCF10A rereplic: 19%; KB-3-1 cytotox: 18µM*; HT1080 IDH1KD tx: 1%

How did CCn1c(/C=C/c2c[nH]c3ccccc23)nc2ccccc2c1=O do in these assays?
SW480 rerep: inconclusive; HT1080NT lethal: inconclusive; KB-V1 MDR tox: inactive; MCF10A rereplic: 21µM*; KB-3-1 cytotox: inactive; HT1080 IDH1KD tx: -17%

Source: PubChem (National Center for Advancing Translational Sciences (NCATS))
